These results are taken from PubChem BioAssay AID1851 (National Center for Advancing Translational Sciences (NCATS), 2009).

About 5,100 (32%) of roughly 16,000 compounds were called active. Inconclusive results (about 25%) are left out. Calls follow the shape of the dose curve; as a rule, active = well fitted curve in the direction sought with a large enough effect; inconclusive = small, poorly fitted or top-dose-only effect, or effect the other way; inactive = no such curve, though single readings can be large or run the other way. The list shows a part of the results. Peptide text beside a SMILES is read from it.
% is scaled to controls: 0 for no effect and ±100 for the full control effect.

In this assay the target is Cytochrome P450 3A4 (Homo sapiens) (UniProt P08684). In words: Cytochrome panel assay with activity outcomes. The settings on record: recombinant CYP, pro-luciferin dealkylation, luminescence, p450-cyp3a4; series mostly up to 57.1 µM.
Chain of Cytochrome P450 3A4 (Homo sapiens) (P08684 whole entry, looked up): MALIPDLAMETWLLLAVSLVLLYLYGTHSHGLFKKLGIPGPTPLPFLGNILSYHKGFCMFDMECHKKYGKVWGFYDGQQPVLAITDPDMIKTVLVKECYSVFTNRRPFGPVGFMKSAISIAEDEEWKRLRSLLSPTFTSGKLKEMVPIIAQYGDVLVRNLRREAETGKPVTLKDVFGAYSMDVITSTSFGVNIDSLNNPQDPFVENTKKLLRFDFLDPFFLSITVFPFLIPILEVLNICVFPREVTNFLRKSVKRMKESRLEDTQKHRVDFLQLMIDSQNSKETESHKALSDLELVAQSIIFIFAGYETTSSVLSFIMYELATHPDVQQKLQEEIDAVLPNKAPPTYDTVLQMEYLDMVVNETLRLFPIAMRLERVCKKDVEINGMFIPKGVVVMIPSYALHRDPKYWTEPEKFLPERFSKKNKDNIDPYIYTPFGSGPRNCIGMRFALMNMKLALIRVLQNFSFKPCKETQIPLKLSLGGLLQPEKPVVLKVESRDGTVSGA
With `COCCNC(=O)c1sc2nc(-c3ccccc3)cn2c1C`, the AC50 entry is “inactive”.

As for `Cc1noc(C)c1-c1nccc(N2CCN(C)CC2)n1`, the AC50 entry was “inactive”.

For `C[C@@H]1c2cccc(O)c2C(O)=C2C(=O)[C@@]3(O)C(O)=C(C(N)=O)C(=O)[C@@H](N(C)C)[C@@H]3[C@@H](O)[C@@H]21`, the AC50 result was “inactive”.

Take `COc1nc(N)nc2c1ncn2[C@@H]1C[C@H](O)[C@@H](CO)O1`: the activity, negative = inhibition is -13.7% [at 11.4 µM] (inactive).

As for `COc1ccc2[nH]cc(CCNc3ncnc4ccc(-c5ccoc5)cc34)c2c1`, the AC50 is 3.98 µM (active).

In the case of `CCN(CC)C(=O)CSc1nnc(C2CCCCC2)o1`, the AC50 entry is “inactive”.

On to `CCN(CC)CCNC(=O)C(C)c1nn(C)c(=O)c2ccccc12` (configuration not stated), for which the activity, negative = inhibition is -0.681% [at 2.29 µM] (inactive).

On to `O=C(CN(Cc1ccco1)C(=O)c1cccc(Cl)c1)Nc1c(Cl)cc(Cl)cc1Cl`, for which the AC50 is 11.2 µM (active).

`Cc1ccc(C)c(-n2c(CNC(=O)c3ccco3)nnc2SCC(=O)N2CCc3ccccc32)c1`: the AC50 was 7.08 µM (active).

`Cc1cccc(C(=O)NC2CCN(C(=S)NCc3ccco3)CC2)c1`: the AC50 was 5.62 µM (active).

Take `CCOC(=O)c1cnc2cc(-c3ccc(C)cc3)nn2c1-c1ccccc1`: the AC50 was 20 µM (active).

As to `CC(C)NCC[C@@H](O)c1cc2ccccc2o1`, the activity, negative = inhibition is -4.13% [at 11.4 µM] (inactive).

Consider `CCN1CCN(C(c2ccccn2)c2c(NC(=O)c3ccccc3)sc(C)c2C)CC1` (configuration not stated), for which the AC50 was 8.91 µM (active).

`CCOC(=O)n1ccn(C)c1=S`: the AC50 result was “inactive”.

With `O=S(=O)(c1ccc(F)cc1)N1CC2CCCN2c2ccc(C(F)(F)F)cc21` (configuration not stated), the AC50 was 6.31 µM (active).

With `CCCC[C@H]1C[C@@H]1[C@@H]1N(P(=O)(c2ccccc2)c2ccccc2)C[C@@](O)(c2ccccc2)CC12CC2`, the AC50 was 2 µM (active).

`O=C(CCCc1ccccn1)c1ccccc1`: the activity, negative = inhibition was -27.1% [at 11.4 µM] (inactive).

Regarding `CCN(CC)S(=O)(=O)c1cccc2c(N(C)C)cccc12`, the AC50 entry is “inactive”.

For the molecule `Clc1ccc(CSCCc2ccncc2)cc1Cl`, the AC50 was 1 µM (active).

As to `O=C(CSc1nc2ccccc2o1)Nc1ccccc1N1CCCCCC1`, the AC50 was 3.98 µM (active).

`O=C(CSCc1c(Cl)cccc1Cl)NCc1cccnc1`: the AC50 was 3.16 µM (active).

Take `O=C(CSc1nnc(-c2ccco2)n1-c1ccccc1)NCc1ccco1`: the AC50 was 15.8 µM (active).

For `Cc1cccc(CNc2ncnc3ccc(-c4ccc(C(=O)N(C)C)cc4)cc23)c1`, the AC50 is 2 µM (active).

In the case of `N#Cc1cccc(-c2cncnc2NCc2ccccc2)c1`, the AC50 is 1.26 µM (active).

As to `CCOC(=O)C1=C2SCC(=O)N2C(N)=C(C#N)C1`, the AC50 entry was “inactive”.

As for `COC(=O)[C@@]1(Cc2ccccc2)[C@@H]2C(=CC(=O)[C@H]2CC(=O)C(=O)N(C)C)CN1C(=O)c1ccccc1`, the AC50 was 7.94 µM (active).

Take `N#C/C(=C\Nc1ccccn1)C(=O)c1ccco1`: the activity, negative = inhibition was -18.7% [at 11.4 µM] (inactive).

With `Cc1ccc2nc(SCC(=O)NCc3cccs3)c(C#N)cc2c1`, the activity, negative = inhibition is -9.74% [at 2.29 µM] (inactive).

With `N=c1ccn2c(n1)O[C@H]1[C@@H](OP(=O)(O)O)[C@H](CO)O[C@H]12`, the activity, negative = inhibition is -6.24% [at 11.4 µM] (inactive).

Consider `COC(=O)N1CCC2(CCCN(c3ccccn3)C2)CC1`, for which the AC50 entry was “inactive”.

Take `CC(C)[C@H](N)c1nnc(SCc2ccc(Cl)cc2)o1`: the AC50 was 1.58 µM (active).

Consider `CN(C)CCn1c(CO)nc2c1c(=O)n(C)c(=O)n2C`, for which the activity, negative = inhibition is -3.94% [at 11.4 µM] (inactive).

Take `Fc1ccc(Nc2ncnc3ccc(-c4ccoc4)cc23)cc1`: the half-maximal activity concentration (AC50) was 15.8 µM (active).

In the case of `Cc1cc2cccc(C)c2nc1SCC(=O)N(C)c1nc(-c2ccccc2)cs1`, the AC50 result is “inactive”.

As to `Cc1ccc(OCC(=O)Nn2cnc3ccccc32)cc1`, the AC50 is 7.94 µM (active).

For `O=C(NNc1nc2ccccc2s1)C1CC1`, the AC50 entry is “inactive”.

Regarding `O=C(CNC(=O)c1cccs1)NCC(=O)OCc1ccc(Cl)cc1Cl`, the AC50 is 7.08 µM (active).

In the case of `CN(C)S(=O)(=O)Oc1ccsc1C(=O)Nc1cccc(Cl)c1`, the AC50 was 10 µM (active).

For the molecule `CCc1cc2c(nc1CC)CCN(CC/C(C)=N/O[C@@H]1O[C@H](COC(C)=O)[C@H](OC(C)=O)[C@H](OC(C)=O)[C@H]1OC(C)=O)C2`, the activity, negative = inhibition is -28.1% [at 11.4 µM] (inactive).

In the case of `O=C1c2ccccc2C(=O)c2c(NC3CCCCC3)ccc(Nc3ccc(S(=O)(=O)O)cc3)c21`, the activity, negative = inhibition was -21.4% [at 11.4 µM] (inactive).

For the molecule `COc1ccc2[nH]cc(CCNc3ncnc4ccc(-c5ccccc5CN(C)C)cc34)c2c1`, the AC50 is 1.58 µM (active).

Consider `Cc1cccc(C)c1NC(=O)[C@H](C)N`, for which the AC50 entry is “inactive”.

For `COc1ccc2c3c([nH]c2c1)[C@@H]1C[C@@H]2[C@@H](C[C@H](O)[C@H](OC)[C@H]2C(=O)O)CN1CC3`, the AC50 result was “inactive”.

Consider `CC(Sc1ccc2c(c1)OCCO2)C(=O)Nc1ncc(Cl)cc1Cl` (configuration not stated), for which the AC50 is 14.1 µM (active).

On to `NC(=O)C1(NC(=O)[C@@H]2CC3(CC(c4cccc(NC(=O)c5cc([N+](=O)[O-])cc([N+](=O)[O-])c5)c4)=NO3)CN2C(=O)c2ccccc2)CC1` (some centres not stated), for which the AC50 is 3.16 µM (active).

On to `C=C(C)C(=O)N1CC2(CC(c3cccc(NC(=O)c4ccccc4)c3)=NO2)C[C@@H]1C(N)=O` (some centres not stated), for which the AC50 result was “inactive”.

In the case of `O=C(CSCc1cccc(Cl)c1)NCc1ccc2c(c1)OCO2`, the AC50 is 1.12 µM (active).

With `c1cnc(Nc2nc(-c3ccc4ccccc4c3)cs2)nc1`, the AC50 entry is “inactive”.

Consider `CC(C)Cn1c(SCC(=O)c2c(N)n(C)c(=O)n(C)c2=O)nc2ccccc21`, for which the AC50 was 2.51 µM (active).

As to `O=C1C2[C@@H](c3ccccc3)N[C@@H](c3ccccc3)C1[C@H](c1ccccc1)N[C@H]2c1ccccc1`, the activity, negative = inhibition is 5.64% [at 11.4 µM] (inactive).

Take `O=C(Nc1ccccc1C(=O)O)c1ccc2ccccc2n1`: the AC50 result was “inactive”.

In the case of `Cc1ccc(C(=O)C2=C(O)C(=O)N(CCCn3ccnc3)C2c2ccc(OC(C)C)cc2)o1` (configuration not stated), the AC50 is 7.94 µM (active).

On to `O=c1c(-c2nc3ccccc3s2)cccn1Cc1ccccc1`, for which the AC50 is 17.8 µM (active).

On to `Cc1ccc(C(=O)NC(=S)Nc2cccc3nsnc23)cc1`, for which the AC50 result is “inactive”.

For `COc1ccccc1-c1nc(NC2CC2)c2ccccc2n1`, the AC50 is 12.6 µM (active).

As for `CCOc1ccc(/C=N/Nc2nc(N3CCCC3)nc(N3CCCC3)n2)cc1OC`, the AC50 was 12.6 µM (active).

On to `CCOc1cccc(C2C(C(=O)c3ccc(C)o3)=C(O)C(=O)N2Cc2ccncc2)c1` (configuration not stated), for which the AC50 is 5.01 µM (active).

As to `O=C(Nc1ccc2c(c1)OCCO2)c1cc2sccc2n1Cc1ccccc1`, the AC50 is 6.31 µM (active).

Regarding `COc1ccc(/C(C)=N/NC(=O)c2ccc(N(C)C)cc2)cc1`, the AC50 entry was “inactive”.

As for `O=C1c2cccc3cccc(c23)C(=O)N1CC1CCN(CC(O)COc2ccc3ccccc3c2)CC1` (configuration not stated), the AC50 was 7.94 µM (active).

In the case of `CC(=O)N[C@@H](CC(=O)O)C(=O)N[C@@H](CCC(=O)O)C(=O)O` (Ac-Asp-Glu-OH), the AC50 entry was “inactive”.

Turning to `CCOc1ccc(Cl)cc1CNCCNCCO`, the AC50 entry was “inactive”.

For the molecule `Cc1ccc(C(=O)O)cc1N1C(=O)c2cccc3cc(Br)cc(c23)C1=O`, the activity, negative = inhibition was 19.6% [at 2.29 µM] (inactive).

On to `CSc1nc(N)nc(SCC(=O)Nc2ccc(Cl)cc2)c1C#N`, for which the AC50 result was “inactive”.

Consider `CN(Cc1cc(Cl)cc(Cl)c1O)Cc1c(O)ccc2ccccc12`, for which the activity, negative = inhibition was -29.5% [at 11.4 µM] (inactive).

On to `COC(=O)[C@@]1(Cc2ccccc2)[C@H]2c3cc(C(=O)N4CCCC4)n(C)c3C[C@H]2CN1C(=O)c1ccccc1`, for which the AC50 was 3.98 µM (active).

As to `O=C(Nc1nccs1)C1Cc2ccccc2CN1S(=O)(=O)c1ccc(F)cc1` (configuration not stated), the AC50 was 3.16 µM (active).

For the molecule `Cc1cccc(/C=N\Nc2cn[nH]c(=O)c2Cl)c1`, the AC50 was 15.8 µM (active).

Turning to `Cc1ccc(CNCC(O)(c2ccc(F)cc2)c2ccc(F)cc2)cc1`, the AC50 was 2.24 µM (active).

For the molecule `N#Cc1c(-c2ccccc2)nc2n(c1=O)CCS2`, the AC50 result is “inactive”.

Turning to `Cc1ccc(C(=O)N2CCN(c3cc(=O)[nH]nc3-c3ccccc3)CC2)cc1`, the AC50 entry was “inactive”.

On to `Cn1c(Cc2cccc3ccccc23)nnc1SCC(=O)N1CCN(c2ccccc2)CC1`, for which the AC50 is 1.58 µM (active).

As for `CCCCCC(=O)Nc1cccc(-c2nc3ncccc3o2)c1`, the AC50 is 15.8 µM (active).

In the case of `O=C(N/N=C/c1ccc2c(c1)OCO2)/C(=C/c1ccc2c(c1)OCO2)NC(=O)c1ccccc1`, the AC50 is 1.12 µM (active).

Take `CCn1c(-c2ccoc2C)n[nH]c1=S`: the AC50 entry is “inactive”.

Take `CCCCCc1nc2c(=O)[nH]c3ccccc3c2o1`: the AC50 entry is “inactive”.

Take `CCCCn1nnnc1SCC(=O)N1CCCC1`: the AC50 result is “inactive”.

As to `COC(=O)c1cccc(NC(=O)/C=C/c2cccc([N+](=O)[O-])c2)c1`, the AC50 was 10 µM (active).

With `COc1cc(OC)c(NC(=S)Nc2cccc(C(C)=O)c2)cc1Cl`, the AC50 is 5.01 µM (active).

As for `Cc1nnc(NC(=O)c2cccc(NC(=O)C(C)C)c2)s1`, the AC50 result was “inactive”.

With `Cc1noc(C)c1COc1cccc(C(=O)OCC(=O)N2CC(=O)Nc3ccccc32)c1`, the AC50 is 4.47 µM (active).

Regarding `NC(N)=N/N=C\c1ccc(O)c(C(=O)O)c1`, the activity, negative = inhibition is -5.15% [at 11.4 µM] (inactive).

Take `FC(F)(F)c1ccccc1-c1nc(Nc2ccncc2)c2ccccc2n1`: the AC50 was 0.631 µM (active).

`COc1ccccc1-c1cncnc1N1CCN(C)CC1`: the AC50 is 2.51 µM (active).

Take `COc1ccc(-n2c(=O)c(C)nc3cnc(Nc4ccccc4)nc32)cc1`: the AC50 is 12.6 µM (active).

Take `Cc1cccc(C)c1NC(=O)Nc1ccc(S(N)(=O)=O)cc1`: the activity, negative = inhibition is -9.51% [at 11.4 µM] (inactive).

With `O=C(O)Cc1cc2ccccc2nc1C(=O)O`, the AC50 result is “inactive”.

`COc1cccc(-c2noc(Cn3nc(C)c([N+](=O)[O-])c3C)n2)c1`: the AC50 is 14.1 µM (active).

`CC(=O)Oc1cc(C(C)C)c(OCCN(C)C)cc1C`: the AC50 entry is “inactive”.

In the case of `CCCS(=O)(=O)N1CCCC(C(=O)NCCCN2CCN(c3cccc(Cl)c3)CC2)C1` (configuration not stated), the AC50 result was “inactive”.

`Cc1cccc(OCCn2c(S(=O)(=O)O)nc3ccccc32)c1`: the AC50 result is “inactive”.

With `C[C@@](O)(CNS(=O)(=O)c1ccccc1)c1ccccc1`, the activity, negative = inhibition was -21.9% [at 11.4 µM] (inactive).

For `Cc1nc(S(=O)(=O)NC2CCCCC2)c(C#N)c(C)c1Cl`, the AC50 is 7.94 µM (active).

Turning to `CCNc1ncc2nc(CCc3ccccc3)c(=O)n(Cc3ccc(F)cc3)c2n1`, the AC50 is 2.51 µM (active).

With `CCC/C=C(\CCC)C(NC(=O)OCC(C)C)c1ccc(C(=O)OC)cc1` (configuration not stated), the AC50 was 12.6 µM (active).

Regarding `Oc1cc(O)c2c(c1)O[C@H](c1ccc(O)c(O)c1)[C@H](O)C2`, the AC50 entry is “inactive”.

On to `CCOC(=O)N1CCN(C(=O)CNCc2cccs2)CC1`, for which the AC50 entry is “inactive”.
